Screening results: PubChem, National Center for Advancing Translational Sciences (NCATS)
Compounds with a hit are over-represented: about 6% of the library has one in this group of screens.
D1 agonist: activates the human D1 dopamine receptor. P21728. HEK293 T-REx D1 cells, calcium flux, agonist mode. activation, % at 2 µM. hit rate 1% among 360,000. AID 504660; in the data active means activation above about 30%; further: 0% is about no effect
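Agonism was scored from calcium flux recorded over 180 s (1 read/s) after pintool compound addition, following a 10-cycle baseline. Cells were inducible force-coupled HEK293 TREx D1, plated overnight at 30 C and loaded with no-wash calcium dye.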
D1 potentiator: potentiators of human D1 dopamine receptor | P21728 | HEK293 TREx D1 cells, calcium flux, dopamine EC20 potentiation | potentiation, % at 10 µM | hit rate 0.036% among 360,000 | AID 504651; in the data active means potentiation above about 30%; further: 0% is about no effect
D1 antagonist: blocks dopamine activation of the human D1 receptor | P21728 | hit rate 3.2% among 360,000 | HEK293 TREx D1 cells, calcium flux, dopamine EC80; active compounds read low | activity change, negative = inhibition, % at 10 µM; in the data active means activity change below about -30%; further: on the % scale 0 is the no-effect control and ±100 the full control effect
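Calcium flux readout: force-coupled, inducible Hek293 Trex D1 line, cells induced overnight at 30 C with tetracycline, dye-loaded 30–90 min at RT. Antagonism scored against EC80 dopamine challenge given 180 s after compound.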
D3 antag: blocks the human D3 dopamine receptor; P35462; D3R cells, DiscoveRx beta-arrestin luminescence, antagonist mode; active compounds read low; max response, negative = inhibition, %; hit rate 2.5% among 360,000; in the data active means max response below about -50%; inconclusive means no clear call, values can overlap the other calls; further: on the % scale 0 is the no-effect control and ±100 the full control effect
Target sequence (P35462 whole entry, looked up): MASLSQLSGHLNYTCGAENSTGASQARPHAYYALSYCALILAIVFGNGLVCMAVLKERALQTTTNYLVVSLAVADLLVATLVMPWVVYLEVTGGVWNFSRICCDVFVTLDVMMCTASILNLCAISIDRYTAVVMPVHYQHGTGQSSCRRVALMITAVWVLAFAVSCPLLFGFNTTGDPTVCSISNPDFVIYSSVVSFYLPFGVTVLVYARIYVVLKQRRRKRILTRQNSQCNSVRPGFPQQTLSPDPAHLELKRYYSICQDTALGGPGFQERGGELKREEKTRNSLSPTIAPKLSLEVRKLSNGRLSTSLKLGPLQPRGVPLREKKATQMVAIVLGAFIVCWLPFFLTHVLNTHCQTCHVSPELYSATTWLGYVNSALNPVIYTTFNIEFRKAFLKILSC
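Cells plated overnight at 1500 cells/well, then exposed to library compounds with dopamine controls for 90 minutes at 37 degrees C. DiscoveRx reagent added for 30–60 minutes at room temperature; luminescence read, quantitative HTS format.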
DRD3 agonist: agonists of human D3 dopamine receptor; P35462; max activation, %; D3R DiscoveRx beta-arrestin cells, luminescence, 90 min; AID 652048; hit rate 0.58% among 410,000; in the data active means max activation above about 30%; further: 0% is about no effect
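Cells at 1500/well, incubated overnight, then treated with pinned compounds (dopamine as control) for 90 min at 37 degrees C. DiscoveRx reagent added for 30 - 60 minutes at room temperature; luminescence read.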
The depositor's hits bear a star; ? = inconclusive; . = not tested or not shown; ! = not confirmed by another sample.

SMILES	D1 agonist	D1 potentiator	D1 antagonist	D3 antag	DRD3 agonist
COc1ccc(N(Cc2ccccc2)S(=O)(=O)c2cccc(C(=O)NCC3CCCO3)c2)cc1 (stereo not given)	13.7	-4.5	-36.8*	-2.1	-2.3
O=[N+]([O-])c1ccc(/C=N/n2c(COc3ccccc3)n[nH]c2=S)cc1	-0.2	0.3	-12.1	-89.7*	-2.6
Cn1c(=N)n(CC(=O)c2ccc(Br)s2)c2ccccc21	4.7	2.4	1.6	?	8.2
O=C(CC[C@H]1O[C@@H](n2ccc(=O)[nH]c2=O)[C@H](O)[C@@H]1O)N[C@@H](Cc1ccccc1)C(=O)NCC1CCCCC1	.	.	.	13.9	7.6
Cc1ccc(-c2nc3c4ccccc4[nH]c(=O)n3n2)cc1	-1.8	-0.8	-3.4	.	0.3
Cc1ccc(OCC(=O)Nc2cccc(S(=O)(=O)N3CCCCCC3)c2)c([N+](=O)[O-])n1	7.1	-2.0	-9.0	13.4	-9.6
CNC(=S)N(Cc1cc2cc(C)cc(C)c2[nH]c1=O)C1CCCC1	0.6	-0.8	15.7	-5.4	-12.0
O=C(N/C(=C/c1ccco1)C(=O)N1CCOCC1)c1ccccc1Br	3.8	-3.4	-12.4	15.9	4.7
O=C(CNC(=O)c1ccc([N+](=O)[O-])cc1)OC(C(=O)Nc1cc(C(F)(F)F)ccc1Cl)c1ccccc1 (stereo not given)	5.1	-1.4	33.6	.	.
Cc1ccc(-c2csc(C3C(N)=NC(S)=C(C#N)C34CCCCC4)n2)cc1 (stereo not given)	-2.3	1.4	-5.5	-71.8*	7.3
CC1=C(C(=O)N2CCOCC2)C(c2ccc(OC(F)F)cc2)NC(=S)N1c1ccccc1 (stereo not given)	0.2	-5.7	.	2.9	11.6
O=C(CCCc1ccccc1)Nc1ccnn1C1CCN(Cc2ccc(CO)o2)CC1	1.2	7.0	-33.7*	-10.9	-9.5
Cc1ccc(C)c(N(C)C(=O)C2CCN(c3ncnc4c3nc3n4CCCCC3)CC2)c1	2.7	4.8	-4.6	.	-5.1
Cc1ccc(-n2ncc(C(=O)NCCN3CCC(Cc4ccccc4)CC3)c2C2CCN(C(=O)OC(C)(C)C)CC2)cc1	56.2*	0.7	-9.6	.	-21.3
CCN1CCCC1CN(Cc1cc2ccc(C)cc2[nH]c1=O)C(=S)Nc1ccc(OC)cc1 (stereo not given)	-0.5	4.4	-9.4	-63.9*	-8.4
COCCNC(=O)C1(C)CCN(Cc2csc(-c3ccc(Cl)cc3)n2)C1 (stereo not given)	.	.	.	-103.5*	-14.9
COc1ccc(CCNC(=O)Cn2cnc3sc(C)c(-c4ccc(F)cc4)c3c2=O)cc1OC	33.9*	-5.9	.	10.7	0.6
Cc1cc(Cl)ccc1NC(=O)CN1CCCC1	1.7	-0.4	-21.6	4.4	-22.9
CCN(CC)CCC(C)OC(c1ccccc1)c1ccccc1 (stereo not given)	9.7	-3.0	26.2	-53.1*	-4.4
C/C(=N\NC(=O)CCC(=O)Nc1ccc(C)c(C)c1)c1cccs1	-0.4	5.7	0.2	1.9	-9.0
Cc1c(O)ccc2cc(S(=O)(=O)c3ccccc3)c(=O)oc12	31.6*	1.1	-2.3	55.0	9.8
COCc1oc2ccc(NS(=O)(=O)c3ccc(C)cc3)cc2c1C(=O)OC	0.4	-1.6	4.6	.	8.7
CCOC(=O)CN[C@@H](C(=O)N1CC[C@H]1C(=O)NCc1ccc(/C(N)=N/O)cc1)C1CCCCC1	.	.	.	.	3.7
COc1ccc(OCc2cc(C(=O)N(C)Cc3nccn3C)no2)c2ccccc12	1.5	-1.4	-39.6*	13.8	2.7
O=C(Nc1ccccc1)C1=C(c2ccccc2)S(=O)(=O)CCS1(=O)=O	2.8	2.4	14.5	-104.6*	-22.3
SMILES	D1 agonist	D1 potentiator	D1 antagonist	D3 antag	DRD3 agonist
Cc1cccnc1NCc1ccc(O)c2ncccc12	3.5	1.0	3.8	-50.6*	-18.5
CN(CC1CCN(CCc2cccc(C(F)(F)F)c2)CC1)C(=O)c1ccccc1	1.9	-1.7	-6.5	?	-27.7
O=C(NC(=S)Nc1ccc(CN2CCOCC2)cc1)c1ccc([N+](=O)[O-])cc1	14.2	-2.0	-6.4	-50.1*	-7.2
Cc1cccc(S(=O)(=O)c2cn(C)c3cc(N4CCN(c5ccc(F)cc5)CC4)c(F)cc3c2=O)c1	-0.5	1.4	-0.4	.	-1.5
CCCC(=O)Nc1ccc(S(=O)(=O)Nc2cc(OC)ncn2)cc1	2.1	0.2	-7.5	6.0	1.1
COc1ccc(/C=C(/C#N)C(=O)Nc2ccc(C)cc2C)cc1C(=O)O	-1.0	2.8	-34.9*	1.6	-4.9
CC(C)(C)c1ccc(Cn2nnc3c(=O)[nH]c(C4CCN(C(=O)c5ccco5)CC4)nc32)cc1	0.1	2.5	14.4	8.2	31.5*
CN(Cc1ccc(C#CCCO)cc1)CC1CCCN(CCc2ccc(Cl)cc2)C1 (stereo not given)	17.2	-7.2	-38.1*	-5.1	-3.8
CCCCCNCc1cccc(Br)c1	6.9	-7.1	-16.3	-62.7*	-31.0
COC(=O)[C@]12CCCCC=C1N(Cc1ccc3c(c1)OCO3)C(=O)[C@H](CC(=O)N1CCC(c3ccccc3)CC1)C2	.	.	.	8.5	5.9
Cc1ccc(-c2nnn(CC(=O)N(c3cccc(F)c3)C(C(=O)NC(C)(C)C)c3ccco3)n2)o1 (stereo not given)	0.1	-2.0	-38.8*	6.7	-2.8
CCCN(C(=O)COC(=O)CCOc1ccccc1)c1c(N)n(Cc2ccccc2)c(=O)[nH]c1=O	2.4	-5.0	6.5	31.9	4.4
CCOC(=O)C1CCC(CNCc2ccccc2C)CC1 (stereo not given)	2.8	-8.7	-23.3	-10.7	-0.3
COc1ccc(C(NC(=O)C2CCN(Cc3ccc(Oc4ccccc4)cc3)CC2)c2ccccn2)cc1 (stereo not given)	.	.	.	-55.4*	-26.1
Cn1c(-n2cccc2)c(-c2c(-c3ccc(F)cc3)[nH]c3c2c(=O)[nH]c(=O)n3C)c(=O)[nH]c1=O	-0.3	0.1	0.1	.	-22.7
CC(=O)Nc1ccc(OS(=O)(=O)c2ccc(C(C)(C)C)cc2)cc1	9.6	-6.7	-55.9*	.	.
Cc1nn(C(C)C(=O)Nc2ccccc2C(F)(F)F)c(=O)c2c1sc1ccccc12 (stereo not given)	1.2	-2.9	-47.2*	.	-11.6
Cc1cc(C(=O)OCC(=O)NCCC(C)C)c2ccccc2n1	9.8	-3.8	-47.0*	10.8	2.3
CC(=O)N1CCCc2cc(S(=O)(=O)N3CCCC(C(=O)NCc4ccccc4)C3)ccc21 (stereo not given)	7.5	-2.1	-30.5*!	18.3	1.6
CN(CCc1ccccc1)C(=O)c1ccc(NC(=O)Cc2ccc([N+](=O)[O-])cc2)cc1	.	.	.	14.4	11.2
Cn1cc(CN2CCC(C(=O)NC(c3ccc(F)cc3)c3ccc4ccccc4n3)CC2)c2ccccc21 (stereo not given)	.	.	.	-58.0*	-15.1
O=C(COC(=O)CNC(=O)c1ccccc1)NCCc1ccccc1	4.5	1.6	4.1	-6.7	4.6
Brc1ccc(OCc2ccccc2)c(CNCc2ccncc2)c1	2.0	-9.4	1.8	-62.0*	-40.5
O=C(c1ccco1)[C@@H]1[C@@H]2C(=O)N(c3ccc(F)cc3)C(=O)[C@@H]2C2c3ccccc3C=CN21 (stereo not given in full)	5.7	3.0	3.3	.	.
